# From PubChem BioAssay (NCI)
# About 79,000 compounds went through this panel and 15% of them were active in at least one assay; those are over-represented in the sample as a whole. Values without a mark were called inactive. The source made the active and inactive calls. Rule as the data show it: active = growth inhibition above about 70%; inactive = the rest.
# How the values were obtained:
# [1] = NCI Yeast Anticancer Drug Screen. Data for the rad52 strain (AID 147);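 also: 0% = growth of vehicle-treated control cultures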; conditions: S. cerevisiae rad52 mutant growth inhibition, hits give high values
# Outline: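 The repair-mutant yeast strain was incubated with compounds, then growth was read and inhibition derived relative to vehicle.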
# [2] = NCI Yeast Anticancer Drug Screen. Data for the wt1 strain (AID 149);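 also: 0% = growth of vehicle-treated wt1 cultures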; conditions: S. cerevisiae wt1 strain (SPY 50644) growth inhibition, hits give high values
# Outline: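 Using yeast strain wt1, compound-induced growth inhibition was determined against vehicle-treated cultures.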
# [3] = NCI Yeast Anticancer Drug Screen. Data for the rad50EPP+ strain (AID 151);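 also: 0% = growth of vehicle-treated control cultures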; conditions: S. cerevisiae rad50 mutant strain, hits give high values
# Outline: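 Vehicle-normalised growth inhibition; rad50EPP+ yeast strain, altered in DNA damage repair, compound-treated.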
# [4] = NCI Yeast Anticancer Drug Screen. Data for the mgt1 strain (AID 153); conditions: S. cerevisiae mgt1 mutant growth inhibition, hits give high values
# Outline: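 Vehicle-normalized growth inhibition is determined in mgt1 yeast, a strain selected for a defined alteration in DNA repair or cell cycle control.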
# [5] = NCI Yeast Anticancer Drug Screen. Data for the rad50 strain (AID 155);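 also: 0% = growth of vehicle-only cultures of the same strain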; conditions: S. cerevisiae rad50 strain growth inhibition, hits give high values
# Outline: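 Relative growth inhibition (compound vs vehicle) was measured in yeast with a defined repair-gene alteration.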
# [6] = NCI Yeast Anticancer Drug Screen. Data for the mec2-1 strain (AID 157); conditions: S. cerevisiae mec2-1 strain, hits give high values
# Outline: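 Mutant yeast (mec2-1) grown with compound; growth inhibition relative to vehicle control reported.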
# [7] = NCI Yeast Anticancer Drug Screen. Data for the rad14 strain (AID 159);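 also: 0% = growth of vehicle-treated control cultures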; conditions: S. cerevisiae rad14 strain growth inhibition, hits give high values
# Outline: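 Screen for anticancer potential: a yeast strain altered in DNA damage repair is grown with compound, and reduced growth is quantified against vehicle controls.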
# [8] = NCI Yeast Anticancer Drug Screen. Data for the sgs1 mgt1 strain (AID 161);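 also: 0% = growth of cultures given vehicle only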; conditions: S. cerevisiae sgs1 mgt1 strain, hits give high values
# Outline: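 This yeast growth screen uses a strain with defined DNA-repair lesions; compound-treated growth is compared with vehicle-treated growth.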
# [9] = NCI Yeast Anticancer Drug Screen. Data for the CLN2oe strain (AID 163);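 also: 0% = growth of vehicle-only control cultures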; conditions: S. cerevisiae CLN2oe strain, hits give high values
# Outline: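 Compounds are applied to yeast harbouring a defined cell-cycle control change; reduced growth compared with vehicle-treated controls gives the value.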
# [10] = NCI Yeast Anticancer Drug Screen. Data for the cln2 rad14 strain (AID 165);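 also: 0% = growth equal to vehicle treated cultures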; conditions: S. cerevisiae cln2 rad14 strain, hits give high values
# Outline: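 Readout is yeast growth inhibition versus vehicle-treated controls, using a strain with cln2 and rad14 alterations exposed to compound.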
# [11] = NCI Yeast Anticancer Drug Screen. Data for the bub3 strain (AID 167); conditions: S. cerevisiae bub3 mutant strain, hits give high values
# Outline: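 Screening used yeast with an engineered genetic alteration affecting cell cycle control. Compound-exposed cultures were compared with vehicle cultures, and reduced growth was taken as inhibition.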
# [12] = NCI Yeast Anticancer Drug Screen. Data for the wt2 strain (AID 169);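 also: 0% = growth of vehicle-treated yeast cultures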; conditions: S. cerevisiae wt2 strain growth inhibition, hits give high values
# Outline: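 Against vehicle-treated controls, the growth of yeast exposed to each compound was compared, and the inhibition was recorded.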
# [13] = NCI Yeast Anticancer Drug Screen. Data for the mlh1 strain (AID 171);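 also: 0% = growth of vehicle-treated control cultures of the same strain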; conditions: S. cerevisiae mlh1 strain growth inhibition, hits give high values
# Outline: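 Measured: yeast growth. Reference: vehicle-treated controls. Organism: strain with a defined alteration affecting DNA damage repair or cell cycle control, treated with compound.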
# [14] = NCI Yeast Anticancer Drug Screen. Data for the sgs1 strain (AID 173);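 also: 0% = growth of vehicle-only control cultures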; conditions: S. cerevisiae sgs1 mutant, hits give high values
# Outline: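 Each compound was added to cultures of the altered yeast strain. Growth was recorded, and inhibition was derived by comparison with vehicle controls.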
# [15] = NCI Yeast Anticancer Drug Screen. Data for the mlh1 rad18 strain (AID 175); conditions: S. cerevisiae mlh1 rad18 strain growth inhibition, hits give high values
# Outline: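 Genetically defined yeast (DNA repair-deficient) exposed to compounds; growth inhibition determined relative to vehicle.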
# [16] = NCI Yeast Anticancer Drug Screen. Data for the rad18 strain (AID 177); conditions: S. cerevisiae rad18 mutant growth inhibition, hits give high values
# Outline: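 Vehicle-treated cultures served as the baseline for scoring compound-induced growth inhibition in DNA-repair-mutant yeast.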
# [17] = at 5.0 µM (retest, dose inferred, filed as 0.5)
# [18] = at 50.0 µM (retest, dose inferred, filed as 5.0)
smiles,measurement,setting,value
COc1ccc(C(=O)/C=C\c2ccc(Cl)c(Cl)c2)cc1,growth inhibition,[1]; at 1.2 µM,16%
same,growth inhibition,[1]; at 3.7 µM,15%
same,growth inhibition,[1]; at 11.0 µM,19%
same,growth inhibition,[1]; at 33.0 µM,34%
same,growth inhibition,[1]; at 100.0 µM,56%
same,growth inhibition,[2]; at 1.2 µM,26%
same,growth inhibition,[2]; at 3.7 µM,26%
same,growth inhibition,[2]; at 11.0 µM,29%
same,growth inhibition,[2]; at 33.0 µM,43%
same,growth inhibition,[2]; at 100.0 µM,81% (active)
same,growth inhibition,[3]; at 1.2 µM,12%
same,growth inhibition,[3]; at 3.7 µM,10%
same,growth inhibition,[3]; at 11.0 µM,16%
same,growth inhibition,[3]; at 33.0 µM,31%
same,growth inhibition,[3]; at 100.0 µM,24%
same,growth inhibition,[4]; at 1.2 µM,7%
same,growth inhibition,[4]; at 3.7 µM,-38%
same,growth inhibition,[4]; at 11.0 µM,-4%
same,growth inhibition,[4]; at 33.0 µM,25%
same,growth inhibition,[4]; at 100.0 µM,70% (active)
same,growth inhibition,[5]; at 1.2 µM,4%
same,growth inhibition,[5]; at 3.7 µM,7%
same,growth inhibition,[5]; [17],53%
same,growth inhibition,[5]; at 11.0 µM,6%
same,growth inhibition,[5]; at 33.0 µM,34%
same,growth inhibition,[5]; [18],68%
same,growth inhibition,[5]; at 50.0 µM,69.5%
same,growth inhibition,[5]; at 100.0 µM,71% (active)
same,growth inhibition,[6]; at 1.2 µM,-7%
same,growth inhibition,[6]; at 3.7 µM,0%
same,growth inhibition,[6]; [17],47%
same,growth inhibition,[6]; at 11.0 µM,7%
same,growth inhibition,[6]; at 33.0 µM,23%
same,growth inhibition,[6]; [18],58%
same,growth inhibition,[6]; at 50.0 µM,59.6%
same,growth inhibition,[6]; at 100.0 µM,68%
same,growth inhibition,[7]; at 1.2 µM,-19%
same,growth inhibition,[7]; at 3.7 µM,-20%
same,growth inhibition,[7]; at 11.0 µM,-30%
same,growth inhibition,[7]; at 33.0 µM,-17%
same,growth inhibition,[7]; at 100.0 µM,42%
same,growth inhibition,[8]; [17],-18%
same,growth inhibition,[8]; [18],80% (active)
same,growth inhibition,[8]; at 50.0 µM,70.8% (active)
same,growth inhibition,[9]; at 1.2 µM,12%
same,growth inhibition,[9]; at 3.7 µM,10%
same,growth inhibition,[9]; at 11.0 µM,8%
same,growth inhibition,[9]; at 33.0 µM,22%
same,growth inhibition,[9]; at 100.0 µM,69%
same,growth inhibition,[10]; [17],18%
same,growth inhibition,[10]; [18],77% (active)
same,growth inhibition,[10]; at 50.0 µM,57.6%
same,growth inhibition,[11]; at 1.2 µM,0%
same,growth inhibition,[11]; at 3.7 µM,2%
same,growth inhibition,[11]; [17],12%
same,growth inhibition,[11]; at 11.0 µM,-3%
same,growth inhibition,[11]; at 33.0 µM,29%
same,growth inhibition,[11]; [18],80% (active)
same,growth inhibition,[11]; at 50.0 µM,74.6% (active)
same,growth inhibition,[11]; at 100.0 µM,67%
same,growth inhibition,[12]; at 1.2 µM,15%
same,growth inhibition,[12]; at 3.7 µM,0%
same,growth inhibition,[12]; at 11.0 µM,12%
same,growth inhibition,[12]; at 33.0 µM,37%
same,growth inhibition,[12]; at 100.0 µM,76% (active)
same,growth inhibition,[13]; at 1.2 µM,11%
same,growth inhibition,[13]; at 3.7 µM,12%
same,growth inhibition,[13]; at 11.0 µM,-11%
same,growth inhibition,[13]; at 33.0 µM,15%
same,growth inhibition,[13]; at 100.0 µM,64%
same,growth inhibition,[14]; at 1.2 µM,10%
same,growth inhibition,[14]; at 3.7 µM,5%
same,growth inhibition,[14]; at 11.0 µM,11%
same,growth inhibition,[14]; at 33.0 µM,44%
same,growth inhibition,[14]; at 100.0 µM,67%
same,growth inhibition,[15]; [17],39%
same,growth inhibition,[15]; [18],72% (active)
same,growth inhibition,[15]; at 50.0 µM,63.5%
same,growth inhibition,[16]; at 1.2 µM,-17%
same,growth inhibition,[16]; at 3.7 µM,-35%
same,growth inhibition,[16]; at 11.0 µM,-44%
same,growth inhibition,[16]; at 33.0 µM,-6%
same,growth inhibition,[16]; at 100.0 µM,52%
CC1CN(/N=C\c2ccc([N+](=O)[O-])o2)C(=O)O1 (stereo unspecified),growth inhibition,[1]; at 1.2 µM,1%
same,growth inhibition,[1]; at 3.7 µM,3%
same,growth inhibition,[1]; at 11.0 µM,9%
same,growth inhibition,[1]; at 33.0 µM,19%
same,growth inhibition,[1]; at 100.0 µM,59%
same,growth inhibition,[2]; at 1.2 µM,-2%
same,growth inhibition,[2]; at 3.7 µM,-2%
same,growth inhibition,[2]; at 11.0 µM,-2%
same,growth inhibition,[2]; at 33.0 µM,1%
same,growth inhibition,[2]; at 100.0 µM,10%
same,growth inhibition,[3]; at 1.2 µM,0%
same,growth inhibition,[3]; at 3.7 µM,-1%
same,growth inhibition,[3]; at 11.0 µM,4%
same,growth inhibition,[3]; at 33.0 µM,15%
same,growth inhibition,[3]; at 100.0 µM,48%
same,growth inhibition,[4]; at 1.2 µM,-1%
same,growth inhibition,[4]; at 3.7 µM,-1%
same,growth inhibition,[4]; at 11.0 µM,-1%
same,growth inhibition,[4]; at 33.0 µM,-1%
same,growth inhibition,[4]; at 100.0 µM,9%
same,growth inhibition,[5]; at 1.2 µM,9%
same,growth inhibition,[5]; at 3.7 µM,46%
same,growth inhibition,[5]; [17],8%
same,growth inhibition,[5]; at 11.0 µM,32%
same,growth inhibition,[5]; at 33.0 µM,24%
same,growth inhibition,[5]; [18],53%
same,growth inhibition,[5]; at 50.0 µM,75.7% (active)
same,growth inhibition,[5]; at 100.0 µM,72% (active)
same,growth inhibition,[6]; at 1.2 µM,2%
same,growth inhibition,[6]; at 3.7 µM,4%
same,growth inhibition,[6]; [17],-25%
same,growth inhibition,[6]; at 11.0 µM,6%
same,growth inhibition,[6]; at 33.0 µM,12%
same,growth inhibition,[6]; [18],46%
same,growth inhibition,[6]; at 50.0 µM,20.6%
same,growth inhibition,[6]; at 100.0 µM,45%
same,growth inhibition,[7]; at 1.2 µM,0%
same,growth inhibition,[7]; at 3.7 µM,-3%
same,growth inhibition,[7]; at 11.0 µM,-2%
same,growth inhibition,[7]; at 33.0 µM,10%
same,growth inhibition,[7]; at 100.0 µM,47%
same,growth inhibition,[8]; [17],27%
same,growth inhibition,[8]; [18],83% (active)
same,growth inhibition,[8]; at 50.0 µM,86.1% (active)
same,growth inhibition,[9]; at 1.2 µM,-7%
same,growth inhibition,[9]; at 3.7 µM,-6%
same,growth inhibition,[9]; at 11.0 µM,-3%
same,growth inhibition,[9]; at 33.0 µM,-7%
same,growth inhibition,[9]; at 100.0 µM,-6%
same,growth inhibition,[10]; [17],-3%
same,growth inhibition,[10]; [18],45%
same,growth inhibition,[10]; at 50.0 µM,18.9%
same,growth inhibition,[11]; at 1.2 µM,-1%
same,growth inhibition,[11]; at 3.7 µM,3%
same,growth inhibition,[11]; [17],-8%
same,growth inhibition,[11]; at 11.0 µM,0%
same,growth inhibition,[11]; at 33.0 µM,2%
same,growth inhibition,[11]; [18],14%
same,growth inhibition,[11]; at 50.0 µM,14.1%
same,growth inhibition,[11]; at 100.0 µM,9%
same,growth inhibition,[12]; at 1.2 µM,-3%
same,growth inhibition,[12]; at 3.7 µM,6%
same,growth inhibition,[12]; at 11.0 µM,-3%
same,growth inhibition,[12]; at 33.0 µM,-1%
same,growth inhibition,[12]; at 100.0 µM,18%
same,growth inhibition,[13]; at 1.2 µM,0%
same,growth inhibition,[13]; at 3.7 µM,-2%
same,growth inhibition,[13]; at 11.0 µM,-1%
same,growth inhibition,[13]; at 33.0 µM,3%
same,growth inhibition,[13]; at 100.0 µM,16%
same,growth inhibition,[14]; at 1.2 µM,7%
same,growth inhibition,[14]; at 3.7 µM,11%
same,growth inhibition,[14]; at 11.0 µM,27%
same,growth inhibition,[14]; at 33.0 µM,56%
same,growth inhibition,[14]; at 100.0 µM,87% (active)
same,growth inhibition,[15]; [17],18%
same,growth inhibition,[15]; [18],71% (active)
same,growth inhibition,[15]; at 50.0 µM,85.8% (active)
same,growth inhibition,[16]; at 1.2 µM,78% (active)
same,growth inhibition,[16]; at 3.7 µM,85% (active)
same,growth inhibition,[16]; at 11.0 µM,88% (active)
same,growth inhibition,[16]; at 33.0 µM,93% (active)
same,growth inhibition,[16]; at 100.0 µM,97% (active)
